Source: the supplement of paper PMC6555819

Columns and labels:
Experiment in all cases: PBM binding z-score (relative to random genomic background probes); higher = stronger binding; sequences stand for … in GC…GCGATTGACAGCGTAGAATGAAGG
[1] = tested on: RARb homodimer (NR concentration 270 nM)
Outline: (§1)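 Binding z-scores take random background probes as their reference. They come from custom Agilent 4×180K protein-binding microarrays incubated 1 h with ligand-free nuclear receptor dimers, with antibodies against each partner (one per run) detecting binding. Scanned fluorescence was regression-normalized.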

[2] = tested on: RARg:RXRa (NR concentration 270 nM, RXRa partner concentration 90 nM)
Outline: as §1

[3] = tested on: RARg homodimer (NR concentration 270 nM)
Outline: as §1

[4] = tested on: RXRa DBDmut IVT, anti-RXR (DBD mutation: RXRa K156A/R161A, NR concentration 90 nM)
Outline: as §1

[5] = tested on: RXRa homodimer (NR concentration 180 nM)
Outline: as §1

[6] = tested on: THRa:RXRa (NR concentration 90 nM, RXRa partner concentration 90 nM)
Outline: as §1

[7] = tested on: THRa homodimer (NR concentration 90 nM)
Outline: as §1

[8] = tested on: VDR homodimer (NR concentration 270 nM)
Outline: as §1

Row | Sequence | PBM binding z-score [1] | PBM binding z-score [2] | PBM binding z-score [3] | PBM binding z-score [4] | PBM binding z-score [5] | PBM binding z-score [6] | PBM binding z-score [7] | PBM binding z-score [8]
1 | CCTCGGAGGACAGAGGGTCAGAGCTGTCCGCTTT | 2.47 | 2.45 | 2.4 | -0.382 | 1.6 | 1.69 | -0.314 | -0.0777
2 | CCTACTGGGCCATTCCGAGGTCATTGATCATATG | 3.36 | 3.43 | 2.28 | 1.08 | 2.86 | 3.68 | 3.62 | 4.08
3 | CCTATTGGTTGACCATAAGGGCAACCGAAGCTCG | 1.47 | 0.997 | 0.631 | -0.724 | 0.512 | 1.62 | 0.504 | -0.166
4 | TTACCAAGGTGAGCTGAGGTCGTTAATCCAACTC | 1.49 | 0.963 | 0.731 | -0.172 | 1.12 | 4.42 | 1.8 | 1.33
5 | CCTTACGGGTCAATCCAGGTTATAGCATCGGAGT | 3 | 4.49 | 4.17 | 1.75 | 4.31 | 4.93 | 0.547 | 1.32
6 | AGAATGACGTTATTAAGATCAGGGAATTGCGGTC | -0.448 | -0.146 | 0.0594 | -0.095 | -0.18 | -0.42 | -0.892 | -0.318
7 | TCATATAGGTAAAGGTGTAAGTCGAACGATATGA | -0.352 | 0.365 | 0.406 | 0.642 | 0.621 | -0.275 | -0.761 | -0.275
8 | TCTAGTTGGTCACGGAGGTCACACTCGACGGGTA | 4.42 | 4.61 | 4.99 | 1.2 | 4.54 | 3.59 | 2.56 | 2.99
9 | ACTAGCAGGCCAAGTTAGGGTCACTCAAACAAAG | 3.53 | 4.02 | 2.89 | -0.159 | 3.35 | 4.14 | 2.34 | 1.18
10 | CAGCCTAGGCCAGGGCCAGTATAGGAGGAACGTT | -0.366 | -0.536 | 0.11 | -1.57 | -0.601 | -0.884 | -0.601 | -0.322
11 | TCTGCTAGGTCAGTTGGTCATCTAACGAGCTGCC | 2.81 | 2.87 | 3.99 | 0.589 | 1.25 | 1.63 | 0.119 | -0.506
12 | TAGCCTAGGTCATGGGACAGTATACCACGCGAAC | 3.25 | 4.44 | 4.59 | 0.981 | 3.62 | 3.35 | 1.62 | 0.784
13 | ACACACAGGTGATGAAGGTAACTCAGGCTATCAT | 0.43 | 0.435 | 0.664 | 0.355 | 0.276 | 1.06 | 0.194 | 0.17
14 | CCTCACGGGTCACGAGGTTATAGCACGACGAGCG | 3.79 | 5.79 | 5.33 | 1.43 | 6.4 | 3.36 | 1.24 | 2.22
15 | CGAACTAGGTCAAGGATAGTGAATCTCCGCACGC | 3.08 | 3.74 | 4.44 | 1.47 | 2.58 | 2.67 | 1.35 | 0.279
16 | TCATATAGGTAATACAGGCGAAAGTCGGCATCTA | -0.403 | 0.375 | 0.171 | 1.23 | 0.623 | -0.0703 | -0.232 | -0.187
17 | CCTCGGAGGACAGAAGGTCAGGGCTGTCCGCTTT | 3.88 | 3.67 | 3.54 | -0.126 | 2.22 | 2.35 | 0.202 | 0.107
18 | CGTTACGGGTCACGAGGTTATAGCACGACGAGCG | 3.99 | 6.32 | 5.62 | 2.01 | 7.51 | 3.95 | 1.09 | 1.96
19 | CCTACTGGGCCACGGTCATTGATCAGTCAAAGCA | 1.5 | 0.43 | 0.896 | -1.25 | -0.391 | 0.204 | -0.144 | -0.135
20 | CCAACTGGGCCACGAAAGGTCATTGATTCAGTGA | 4.65 | 4.7 | 4.65 | 0.781 | 5.13 | 3.69 | 0.917 | 2.32
21 | GCTGCTAGGTCAGGTTGGTCCGCTAACGGGTACG | 2.4 | 2.29 | 3.46 | 0.513 | 0.839 | 2.36 | 0.57 | -0.0405
22 | CCTCGGAGGACAGAAGGTCACAGCTGTCCGCTTT | 4.26 | 4.72 | 4.05 | 0.581 | 3.83 | 3.36 | 0.632 | 0.765
23 | CATACTGGGTCAGCTAGGCCAGAGTAGGGACGGC | 2.13 | 2.65 | 3.42 | -0.42 | 1.39 | 1.53 | 0.0605 | -0.0161
24 | CCTCCTGGGCCATTCAGAGGTCATTGATCATATG | 4.15 | 4.79 | 3.13 | 0.494 | 4 | 3.3 | 1.39 | 3.92
25 | TAGCCTAGGTCATTCAGGGGCCAGTATTGAAAGC | 3.3 | 6.04 | 4.51 | 2.08 | 2.72 | 3.47 | 0.833 | 2.03
26 | ATCGAAAGGTCGAAGCTGAGTATACCCACCCGAA | 2.18 | 3.83 | 3.5 | 1.42 | 4.13 | 1.73 | 0.00439 | 0.746
27 | ATCTCTAGGTAACCAGGTTCAGTGAATGCCGAAC | 0.891 | 0.484 | 0.267 | 0.664 | 0.776 | 1.33 | 0.822 | 2.53
28 | CGGCCAAGGTCATAGGAGGTCAGTGAAGACAGAT | 5.15 | 6.78 | 7.19 | 3.51 | 6.42 | 5.33 | 2.88 | 4.3
